# Numbering of substitutions follows the chain as printed.
# Legend:
# Assay in all cases: protein-binding microarray (PBM); PBM: ~300 nM protein, 6 mM HEPES pH 7.8, 80 mM KCl, 0.5 mM EDTA, 0.5 mM EGTA, 6% glycerol, 35 ng/ul poly-dIdC, 1% milk, 1 h, room temperature; Ap Aiptasia and Nv Nematostella (sea anemones) / Co Capsaspora / Aq Amphimedon (sponge) / Dm Drosophila / Hu human; RHD is the Rel homology domain; high values mean tight binding
# Conditions in all cases: dsDNA, one strand shown
# [1] = molecular target: T1, GST-Ap-NF-kB RHD (Exaiptasia pallida (Aiptasia), UniProt A0A913YAJ5 2-422)
# T1 sequence: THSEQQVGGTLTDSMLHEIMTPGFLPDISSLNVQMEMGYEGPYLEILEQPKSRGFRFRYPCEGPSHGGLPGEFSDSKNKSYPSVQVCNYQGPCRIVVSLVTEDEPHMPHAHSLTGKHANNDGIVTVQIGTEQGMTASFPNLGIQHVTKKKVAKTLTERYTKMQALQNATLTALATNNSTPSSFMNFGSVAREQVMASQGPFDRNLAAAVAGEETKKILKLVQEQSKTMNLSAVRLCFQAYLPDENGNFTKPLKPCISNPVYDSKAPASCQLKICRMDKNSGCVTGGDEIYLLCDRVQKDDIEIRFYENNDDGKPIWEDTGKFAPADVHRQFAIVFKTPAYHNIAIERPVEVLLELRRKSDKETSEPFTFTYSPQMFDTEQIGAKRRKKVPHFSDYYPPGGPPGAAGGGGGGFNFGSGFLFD
# [2] = molecular target: T2, GST-Nv-NF-kB (Cys allele) (Nematostella vectensis, UniProt E5G601 2-411)
# T2 sequence: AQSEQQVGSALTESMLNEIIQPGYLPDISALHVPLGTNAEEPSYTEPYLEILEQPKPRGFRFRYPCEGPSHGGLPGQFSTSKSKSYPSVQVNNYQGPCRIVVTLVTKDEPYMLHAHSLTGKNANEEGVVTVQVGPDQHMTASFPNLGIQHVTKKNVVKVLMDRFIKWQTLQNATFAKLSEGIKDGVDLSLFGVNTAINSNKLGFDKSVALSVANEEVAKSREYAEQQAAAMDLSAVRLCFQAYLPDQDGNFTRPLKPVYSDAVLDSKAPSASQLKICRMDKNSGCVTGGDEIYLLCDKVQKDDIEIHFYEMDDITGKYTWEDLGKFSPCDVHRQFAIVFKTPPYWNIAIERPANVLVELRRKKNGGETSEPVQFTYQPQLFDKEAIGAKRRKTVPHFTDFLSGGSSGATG
# [3] = molecular target: T3, GST-Nv-NF-kB (Ser allele) (Nematostella vectensis, UniProt A7UNT2 2-411)
# T3 sequence: T2 sequence with Q21R, C66S, S207N, E215Q, V217A, E225K, A268E, D399E
# [4] = molecular target: T4, GST-Dm-Relish (Drosophila melanogaster, UniProt Q94527 99-473)
# T4 sequence: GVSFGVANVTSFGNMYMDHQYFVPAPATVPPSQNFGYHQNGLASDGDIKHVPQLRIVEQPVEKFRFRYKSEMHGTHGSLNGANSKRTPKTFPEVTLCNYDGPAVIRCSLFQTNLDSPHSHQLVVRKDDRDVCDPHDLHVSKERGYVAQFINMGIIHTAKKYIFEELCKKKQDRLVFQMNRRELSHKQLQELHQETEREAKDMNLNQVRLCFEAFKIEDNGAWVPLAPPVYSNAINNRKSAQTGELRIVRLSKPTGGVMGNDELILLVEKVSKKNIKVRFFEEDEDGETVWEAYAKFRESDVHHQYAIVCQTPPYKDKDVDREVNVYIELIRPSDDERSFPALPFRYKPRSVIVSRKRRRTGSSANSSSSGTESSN
# [5] = molecular target: T5, GST-Aq-NF-kB (Amphimedon queenslandica, UniProt A9Y5G7 2-389)
# T5 sequence: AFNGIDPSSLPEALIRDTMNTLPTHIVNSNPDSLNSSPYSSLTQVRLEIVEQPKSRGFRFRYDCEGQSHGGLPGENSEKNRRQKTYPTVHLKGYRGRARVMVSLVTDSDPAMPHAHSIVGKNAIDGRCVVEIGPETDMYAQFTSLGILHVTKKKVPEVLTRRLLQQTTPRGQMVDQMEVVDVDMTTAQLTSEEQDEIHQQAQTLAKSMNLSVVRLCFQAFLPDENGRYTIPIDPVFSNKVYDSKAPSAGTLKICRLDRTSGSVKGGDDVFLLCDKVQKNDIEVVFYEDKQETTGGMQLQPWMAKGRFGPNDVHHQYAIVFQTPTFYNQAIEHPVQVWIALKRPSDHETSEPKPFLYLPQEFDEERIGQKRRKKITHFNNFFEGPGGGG
# [6] = molecular target: T6, GST-Co-NF-kB (Capsaspora owczarzaki, UniProt F1ARL5 200-546)
# T6 sequence: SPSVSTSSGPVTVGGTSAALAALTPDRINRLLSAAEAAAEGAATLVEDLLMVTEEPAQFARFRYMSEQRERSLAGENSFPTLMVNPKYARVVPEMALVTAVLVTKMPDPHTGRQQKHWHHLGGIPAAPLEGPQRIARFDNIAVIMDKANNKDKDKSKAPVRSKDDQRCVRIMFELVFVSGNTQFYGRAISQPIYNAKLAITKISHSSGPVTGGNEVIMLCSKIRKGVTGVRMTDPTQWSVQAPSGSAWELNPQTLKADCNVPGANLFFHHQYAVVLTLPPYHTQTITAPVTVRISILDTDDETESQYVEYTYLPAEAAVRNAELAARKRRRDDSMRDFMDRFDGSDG
Sequence,binding signal [1] [z-score],binding signal [2] [z-score],binding signal [3] [z-score],binding signal [4] [z-score],binding signal [5] [z-score],binding signal [6] [z-score]
CCGATTAACATCAAAAAACTACCTGATGTTAATCGGGTCTTGATTCGCTTGACGCTGCTG,2.29,3,7.62,6.2,3.57,
CCGATTAACATCACGGGGGGGAATGATGTTAATCGGGTCTTGATTCGCTTGACGCTGCTG,6.98,5.54,6.1,5.39,5.91,9.46
CCGATTAACATCAGCCCCCCGTCTGATGTTAATCGGGTCTTGATTCGCTTGACGCTGCTG,3.16,2.22,1.71,3.83,3.37,3
CCGATTAACATCAAAAAATTACCTGATGTTAATCGGGTCTTGATTCGCTTGACGCTGCTG,2.19,4.07,6.92,6.23,3.3,
CCGATTAACATCAACGGGAACTCTGATGTTAATCGGGTCTTGATTCGCTTGACGCTGCTG,2.34,1.64,1.08,1.77,2.25,1.78
CCGATTAACATCAAAGCATTCCCTGATGTTAATCGGGTCTTGATTCGCTTGACGCTGCTG,2.32,3.04,,,3.35,2.52
CCGATTAACATCAGATTTCTCCCTGATGTTAATCGGGTCTTGATTCGCTTGACGCTGCTG,1.96,3.11,,,3.18,2.92
CCGATTAACATCATTAGGGAAAATGATGTTAATCGGGTCTTGATTCGCTTGACGCTGCTG,3.51,6.08,7.94,1.55,4.53,2.21
CCGATTAACATCAGGTAATTACCTGATGTTAATCGGGTCTTGATTCGCTTGACGCTGCTG,2.06,4.18,5.28,5.43,5.11,
CCGATTAACATCACATCTTTCCCTGATGTTAATCGGGTCTTGATTCGCTTGACGCTGCTG,2.24,3.96,,,4.25,3.84
CCGATTAACATCACGGTAATCCCTGATGTTAATCGGGTCTTGATTCGCTTGACGCTGCTG,4.31,1.91,1.84,5.6,4.77,
CCGATTAACATCAGGGACGGAAATGATGTTAATCGGGTCTTGATTCGCTTGACGCTGCTG,2.7,3.44,,,2.84,2.07
CCGATTAACATCAACCTTTCCCCTGATGTTAATCGGGTCTTGATTCGCTTGACGCTGCTG,5.33,6.21,7.66,1.62,4.44,6.19
CCGATTAACATCAGGGAATTAGATGATGTTAATCGGGTCTTGATTCGCTTGACGCTGCTG,1.83,3.48,,,3.43,2.41
CCGATTAACATCAAAGTTTTCCCTGATGTTAATCGGGTCTTGATTCGCTTGACGCTGCTG,4.37,6.15,7.61,2.47,4.93,6.07
CCGATTAACATCAACATTTTCCCTGATGTTAATCGGGTCTTGATTCGCTTGACGCTGCTG,3.52,5.79,8.32,1.62,3.41,4.91
CCGATTAACATCACGGGATTTTCTGATGTTAATCGGGTCTTGATTCGCTTGACGCTGCTG,5.11,4.77,4.15,6.84,5.2,1.98
CCGATTAACATCATACAAGGGAGTGATGTTAATCGGGTCTTGATTCGCTTGACGCTGCTG,1.02,1.41,,,2.84,1.46
CCGATTAACATCAGGGAAGGACCTGATGTTAATCGGGTCTTGATTCGCTTGACGCTGCTG,1.78,2.28,1.09,4.44,3.91,
CCGATTAACATCAGGGGATACCCTGATGTTAATCGGGTCTTGATTCGCTTGACGCTGCTG,8.36,7.45,6.59,9.05,8.11,3.74
CCGATTAACATCAAGAGTTCCCCTGATGTTAATCGGGTCTTGATTCGCTTGACGCTGCTG,7.18,7.2,7.72,7.58,5.77,6.55
CCGATTAACATCATTTCCCTTGATGATGTTAATCGGGTCTTGATTCGCTTGACGCTGCTG,1.97,4.19,,,3.49,1.95
CCGATTAACATCAGGAAAGTACCTGATGTTAATCGGGTCTTGATTCGCTTGACGCTGCTG,3.4,5.99,8.2,8.08,6.27,
CCGATTAACATCACGGGACCCCCTGATGTTAATCGGGTCTTGATTCGCTTGACGCTGCTG,6.47,3.01,,6.84,3.7,1.75
CCGATTAACATCACCAGTTTCCCTGATGTTAATCGGGTCTTGATTCGCTTGACGCTGCTG,2.66,3.06,,,2.6,3.09
CCGATTAACATCAAAATTCCCATTGATGTTAATCGGGTCTTGATTCGCTTGACGCTGCTG,3.68,6.03,,6.03,4.99,3.56
CCGATTAACATCACAACACCCCCTGATGTTAATCGGGTCTTGATTCGCTTGACGCTGCTG,5.03,3.99,,4.4,4.65,3.14
